Pf Dd2 inh: Plasmodium falciparum Dd2 growth inhibition. P. falciparum Dd2 growth, SYBR Green, 72 h. Potency, µM (highest dose often 28.9 µM), inactives show at the top dose activity, negative = inhibition, usual class: inhibitors. 120,000 tested, 4.3% active; active means well fitted inhibition curve with a large enough effect;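 further: plate controls were DMSO vehicle for no effect and reference drug for full effect; nearly all actives have a fitted effect of over 65% in size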
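Infected erythrocytes (Dd2, 0.3% parasitemia, 2.5% hematocrit final) are added to compound in RPMI-1640/Albumax II medium, grown 72 h at 37C in low oxygen, then lysed with saponin/Triton-X containing SYBR Green and read by fluorescence.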
Starred values were filed as active, the others as inactive; i = inactive; [ ] = another dose, or the depositor's remark. Many of the other results were omitted from the sample, so hits are more common in it than they were. Potency means the concentration at half of the fitted maximal effect.

SMILES	Pf Dd2 inh
COC[C@H]1CCCN1Cc1nc(C2(O)CCN(C(=O)Nc3ccc(F)cc3)CC2)cs1	-21%
O=C(C1CCCCC1)N1CCCC2(CC(c3ccccn3)=NO2)C1 (configuration not stated)	8%
CN1CCCC2(CC1)CCN(C(=O)CC13CC4CC(CC(O)(C4)C1)C3)CC2	-10%
Cc1ccc(C)c(NC(=O)Cn2c(C)cc3nc4n(c(=O)c32)CCCC4)c1	i
O=C1NCc2ccccc2CC12CCCCN2Cc1ccc(O)cc1 (configuration not stated)	-3%
CCCCCC(=O)Nc1nc2c(s1)C[C@@H]1[C@](C)(CO)[C@H](O)CC[C@@]1(C)[C@@H]2CC(=O)NCc1cccnc1	i
COc1ccccc1C(=O)N1CCC(N2Cc3cnc(C)n3C2=O)CC1	i
COc1cccc(N2C(=O)NC(=NC3CCCCC3)C23CCCN(CC2CCCCC2)C3)c1 (configuration not stated)	13µM*
CCOC(=O)C1CCCN(C(=O)C2CC(c3ccc(CC)cc3)CN(C(=O)c3ccoc3)C2)C1 (configuration not stated)	1.1µM*
CCCCN1C(=O)c2[nH]nc(-c3ccccc3O)c2C1c1ccc(OCc2ccccc2)cc1 (configuration not stated)	1.4µM*
COc1ccc(-c2cn(C)c(=O)n3cc(COc4ccccc4)nc23)c(C(F)(F)F)c1	i
Cc1noc(C2CC3(CCN(C(=O)C4CCCC4)CC3)CN2C)n1 (configuration not stated)	-2%
O=c1[nH]c(C2CCN(Cc3ccccc3)CC2)nn1Cc1ccccc1	18%
COCCNC(=O)c1cc(C2CC2)nc2c1c(C1CCCN1)nn2-c1ccccc1 (configuration not stated)	11µM*
Cc1ccc(-c2cc(N3CCCN(C(=O)c4ccsc4)CC3)n[nH]2)cc1C	i
O=C(Nc1ccccc1)O[C@@H]1CO[C@H]2[C@@H]1OC[C@@H]2n1nnnc1SCc1ccco1	i
FC(F)(F)c1ccc(-c2noc([C@@H]3Cc4nc[nH]c4CN3Cc3cc4ccccc4o3)n2)cc1	8.9µM*
CC(=O)N1CCc2[nH]cnc2C12CCN(C(=O)c1ccn3nnnc3c1)CC2	-3%
COc1ccccc1OCC(=O)NC1CC(=O)N(Cc2ccccc2Cl)C1 (configuration not stated)	-18%
Cc1cc(N2CCC(NS(=O)(=O)c3cn(C)c(C)n3)C2=O)ccc1F (configuration not stated)	5%
CC1(C)[C@H](Cc2cc(COc3ccccc3)on2)C[C@@H]1NC(=O)Nc1ccccc1	10µM*
COc1ccc(C2(c3nc(C4CC(=O)N(C5CCCCC5)C4)no3)CC2)cc1 (configuration not stated)	11µM*
CC(C)(C)OC(=O)N1CCC(c2c(C(=O)N3CCCCC3)cnn2-c2cccc(F)c2)CC1	-5%
Cc1ccc(-c2nnc(Nc3cccc(Cl)c3)c3ccccc23)cc1S(=O)(=O)N1CCOCC1	6%
CCOc1ccccc1C1NC(=O)N(CC(=O)N(CC)c2ccccc2)C2=C1C(=O)OC2 (configuration not stated)	i
SMILES	Pf Dd2 inh
CCn1ccc(C(=O)N2CCC3(CC2)c2[nH]c4ccccc4c2CCN3C)n1	i
COc1ccc(C(=O)N2CCC3(CC2)CC(N(C(=O)c2ccccc2)C2CC2)CCO3)cn1 (configuration not stated)	i
Cc1nn2c(c1-c1ccccc1Oc1ccccc1)N(C(=O)C1CCC1)CCC2	-2%[44.1 µM]
CCN1C(=O)CCN(C(=O)NCc2ccc(C)cc2)CC12CCOCC2	-15%
O=C(CCC1CCN(c2cc(NC3CC3)ncn2)CC1)N1CCN(c2ccccc2F)CC1	-10%
COc1ccc(C(=O)N2CCc3nc(C(C)C)nc(-c4ccc(O)cc4)c3C2)cc1	8.9µM*
COCCN1C(=O)[C@@H]2C[C@@H](CN2Cc2ccccc2)Oc2ccccc21	i
O=C(C[C@H]1NC(=O)c2ccccc2NC1=O)Nc1cccc2[nH]ccc12	-22%
COCCNC(=O)[C@@H]1C[C@@H](O)CN1C1CCN(C(=O)C2CCCC2)CC1	6%
CC(C)(C)C(=O)N1CCC2(CC1)CCN(Cc1cccs1)c1ccccc1O2	10µM*
COc1ccc(C(=O)N2CCC3(CC2)CCN(Cc2cccs2)c2ccccc2O3)cc1	-19%
CCOc1ccc(NC(=O)CN2CCN(Cc3ccccc3)S2(=O)=O)cc1	5.6µM*
COc1ccc(NC(=O)N2C[C@@H]3C[C@H](C2)c2ccc(NC(=O)c4ccccc4)c(=O)n2C3)cc1	i
CC1=C[C@@H](CNC(=O)c2ccccc2)[C@H](C(C)C)C[C@H]1CC(=O)N1CCN(C)CC1	i
CC[C@H]1CN(C(=O)c2ccnc(Cl)c2)CC[C@H]1CC(=O)N1CCOCC1	-1%[44.1 µM]
COc1ccc(S(=O)(=O)N2[C@@H]3CC[C@H]2CC(NC(=O)c2ccc(F)cc2)C3)cc1OC (some centres not stated)	-17%
Cc1ccnc(C(NC(=O)CCc2cc3n(n2)CCCNC3)C2CC2)c1 (configuration not stated)	-5%
COc1ccccc1-c1[nH]nc2ncc(-c3ccc(C)cc3)nc12	i
C[C@H](C(=O)N(C)CCC#N)C1CC[C@@]2(C)Cc3sc(NC(=O)c4cccn4C)nc3[C@@H](C)[C@@H]2[C@H]1O (some centres not stated)	-1%
O=C(NCCc1nc(-c2cccnc2)no1)C1CC2(CCNCC2)CN1 (configuration not stated)	5%
Cc1ccc(NC(=O)C2CCN(S(=O)(=O)c3cccs3)CC2)cc1	-20%
CC(=O)Nc1ccc(NC(=O)CC2Sc3ccccc3NC2=O)cc1 (configuration not stated)	16%
CCOc1ccc2c(c1)c(=O)c(C(=O)c1ccc(CC)cc1)cn2CC(=O)Nc1ccccc1OC	-7%
CNC(=O)[C@@H](c1ccccc1)N1CCC[C@H]1C(=O)NCc1ccncc1	12%[44.1 µM]
CCCc1ccc(C2Sc3ccccc3NC3=C2C(=O)c2ccccc23)cc1 (configuration not stated)	3.2µM*
SMILES	Pf Dd2 inh
Cc1ccc(-c2noc(-c3ccc(NCC4CCCO4)c([N+](=O)[O-])c3)n2)cc1 (configuration not stated)	18%
Cc1cccn2c(CNC(=O)CCc3cc4n(n3)CCCNC4)cnc12	-4%
CC(C)c1nc2c(c(-c3ccc(O)cc3)n1)CCN(C(=O)c1ccccc1Cl)CC2	i
CCCN(C)C(=O)Cc1ccc(N(Cc2ccc(C)cc2)C(=O)c2ccco2)cc1	-7%
COc1ccc(-c2noc(-c3nnn(-c4ccc(C(C)C)cc4)c3C)n2)cc1OC	8.9µM*
Cc1ccccc1CSCc1ccc(C(=O)NCCc2ccccc2)o1	20%
O=C(C1CCc2ncc(-c3ccsc3)n2C1)N1CCN(c2ccccn2)CC1 (configuration not stated)	i
COc1ccc(/C=C\c2onc(C)c2S(=O)(=O)N2CCC(C(=O)Nc3cccc(OC)c3)CC2)cc1	8.9µM*

Screens: PubChem, National Center for Advancing Translational Sciences (NCATS)
